Measured values taken from PubChem BioAssay AID1671190 (National Center for Advancing Translational Sciences (NCATS), 2021).
In all, about 580,000 compounds went through this assay and about 6,100 (1.1%) were called active. Not shown: some 15% with an inconclusive outcome. Shown is part of a subset that was picked to be rich in actives. A call without a number means that no potency is given here. A number with no mark means an inactive call. Calls come from the whole dose curve; as a rule, active = well fitted inhibition curve with a large enough effect; inconclusive = small, poorly fitted or top-dose-only effect, or another doubt; inactive = no such curve, though single readings can be large or run the other way.
Potency is the fitted concentration of half-maximal effect.

The compounds below were run against Polyunsaturated fatty acid lipoxygenase ALOX12 (Homo sapiens) (UniProt P18054) (assay: Primary qHTS assay for inhibitors of human arachidonate 12S-lipoxygenase (ALOX12): Round 2). Conditions: purified 12hLO, xylenol orange hydroperoxide absorbance; series mostly up to 108 µM.
Sequence of Polyunsaturated fatty acid lipoxygenase ALOX12 (Homo sapiens) (P18054 whole entry, looked up): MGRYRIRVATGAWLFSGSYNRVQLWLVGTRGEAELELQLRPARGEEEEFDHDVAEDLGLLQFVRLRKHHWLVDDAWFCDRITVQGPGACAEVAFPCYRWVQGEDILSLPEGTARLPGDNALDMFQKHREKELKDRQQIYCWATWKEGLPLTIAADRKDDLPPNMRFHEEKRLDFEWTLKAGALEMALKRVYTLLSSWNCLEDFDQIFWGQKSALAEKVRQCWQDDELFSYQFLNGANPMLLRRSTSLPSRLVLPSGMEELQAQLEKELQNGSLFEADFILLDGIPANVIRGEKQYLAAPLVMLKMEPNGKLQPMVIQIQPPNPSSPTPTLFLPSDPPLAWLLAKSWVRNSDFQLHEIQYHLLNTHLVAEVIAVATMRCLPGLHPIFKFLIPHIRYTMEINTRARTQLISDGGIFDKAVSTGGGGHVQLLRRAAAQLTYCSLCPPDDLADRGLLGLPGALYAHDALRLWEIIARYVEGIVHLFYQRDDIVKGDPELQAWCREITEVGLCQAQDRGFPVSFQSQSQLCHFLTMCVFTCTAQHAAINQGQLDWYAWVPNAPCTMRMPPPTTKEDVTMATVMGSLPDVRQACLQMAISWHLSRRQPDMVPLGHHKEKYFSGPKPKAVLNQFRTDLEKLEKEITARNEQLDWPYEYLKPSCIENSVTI
In short: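 Purified human 12hLO (150 nM final) in 25 mM Hepes, 0.01% Triton X-100, pH 7.0 was preincubated 15 min at room temperature with compound. Then 40 uM arachidonic acid was added, 30 min. Hydroperoxide was read by Fe-XO absorbance ratio 573/405 nm.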
`CC(C)(C)c1ccc(C(=O)NNC(=O)C2CC2)cc1` was tested, and the Potency was “inactive”.
In the case of `O=C(c1ccco1)N1CCN(Cc2cccc(C(F)(F)F)c2)CC1`, the Potency was “inactive”.
For `Cc1ccc(N2C(=O)C3N=NN(CC(=O)N4N=C(c5cccc6ccccc56)CC4c4ccccc4)C3C2=O)cc1` (centres undefined), the Potency was “inactive”.
For `O=C(Nc1ccccc1F)c1ccc2c(c1)n(Cc1ccccc1)c(=O)c1ccnn12`, the Potency was “inactive”.
In the case of `Cc1c(CCC(=O)NCc2ccc3c(c2)OCO3)c(=O)oc2cc(O)ccc12`, the Potency was “inactive”.
For `Cc1c(Cc2ccccc2)c(=O)oc2c(C)c(OC(C)C(=O)O)ccc12` (centres undefined), the Potency was “inactive”.
For `CC(C)(CNC(=O)c1ccccc1)CNC(=O)c1ccccc1`, the Potency was “inactive”.
With `COc1ccc(CN(C(=O)CSc2nnc(-c3ccc(OC)c(OC)c3)o2)c2ccc(F)cc2)cc1` the Potency was “inactive”.
`N#CC(C#N)=Cc1ccc(-c2cccc(C(=O)O)c2)o1` was tested, and the Potency was “inactive”.
For `CCc1nn2c(=O)cc(CNc3cccc(C(=O)NC4CC4)c3)nc2s1`, the Potency was 10 µM (active).
In the case of `CCN(CC(=O)NC(C)C)C(=O)Cn1c(=O)c2c(ncn2CC(C)C)n(Cc2ccccc2)c1=O`, the Potency was “inactive”.
In the case of `CC(=O)c1c(SCC(=O)Nc2ccc(F)cc2)nc(=O)[nH]c1C`, the Potency was “inactive”.
`CC(=O)NC1(C)CCN(Cc2cnc(-c3ccc4c(ccn4C)c3)s2)CC1` was tested, and the Potency was 39.8 µM (active).
In the case of `Cc1cccc(NCC(=O)Nc2cc(Cl)ccc2-n2cncn2)c1C`, the Potency was “inactive”.
With `COc1ccccc1N1CCN(C(=O)CSc2nccn3nc(-c4ccccc4)cc23)CC1` the Potency was “inactive”.
`Cc1nc2ccccc2c(C)c1CC(=O)N1CCC(C)CC1` was tested, and the Potency was “inactive”.
`COc1ccc(-c2noc([C@@H](C)NCc3ccc(F)cc3)c2C(=O)O)cc1` was tested, and the Potency was “inactive”.
In the case of `Cc1noc(-c2ccc(OC(F)(F)F)cc2)c1C(=O)NCc1ccc2c(c1)OCO2`, the Potency was “inactive”.
With `CCOc1ccccc1NC(=O)N1CCN(Cc2nc(-c3ccc(C(=O)NC)cc3)oc2C)CC1` the Potency was “inactive”.
`CCCNC(=O)c1ccc(NC(=O)CCc2ccccc2)cc1` was tested, and the Potency was “inactive”.
In the case of `CCN1CCN(C(=O)c2cc3cc(Cl)cc(Cl)c3oc2=O)CC1`, the Potency was “inactive”.
With `COc1ccc(-c2cc(N3CCN(C(=O)Cc4cccc(OC)c4)CC3)n[nH]2)cc1` the Potency was “inactive”.
For `CC(C)CNC(=S)NC(=O)c1ccc(Cl)cc1`, the Potency was 8.91 µM (active).
With `CC[n+]1c(C)n(-c2ccccc2)c2ccc(NC(C)=O)cc21` the Potency was 39.8 µM (active).
`COc1ccc(CNC(=O)C(C)[C@@H]2CCc3c(C)cc(OCCN4CCOCC4)c(C)c3C2)cc1` (some centres undefined) was tested, and the Potency was “inactive”.
For `O=C1Cc2c(-c3ccc(Oc4ccccc4)cc3)n[nH]c2CN1CCc1ccncc1`, the activity change, negative = inhibition was 14.1% [at 176 µM].
`COc1ccc(CC(=O)NC(CCSC)c2nc3ccccc3[nH]2)cc1` (centres undefined) was tested, and the Potency was “inactive”.
In the case of `CC1(C2CC2)NC(=O)N(CC(=O)Nc2cccc3cccnc23)C1=O` (centres undefined), the Potency was “inactive”.
For `S=c1[nH]nc(CSCc2ccc(Cl)cc2Cl)n1-c1ccccc1`, the Potency was 28.2 µM (active).
With `CCOC(=O)/C=C/c1ccc(N)cc1` the Potency was “inactive”.
In the case of `O=S1(=O)CC/C(=N\Nc2ccc(F)cc2)c2ccsc21`, the Potency was 31.6 µM (active).
With `COc1ccccc1C(=O)N1CCc2c(nc3cc(-c4ccccc4Cl)[nH]n3c2=O)C1` the Potency was “inactive”.
`CC(=O)NC1(C)CN(Cc2ccc(-c3ccc4c(ccn4C)c3)s2)C1` was tested, and the Potency was “inactive”.
With `N#Cc1ccccc1S(=O)(=O)N1CCN(Cc2c(O)ccc3ccccc23)CC1` the Potency was 11.2 µM (active).
In the case of `C#C[C@]1(O)CC[C@H]2[C@@H]3CCC4=CC(=O)CC[C@@H]4[C@H]3CC[C@@]21CC`, the Potency was “inactive”.
`CC(=O)c1ccc(NC(=O)C(C)Sc2nnc(-c3ccco3)n2-c2ccccc2)cc1` (centres undefined) was tested, and the Potency was “inactive”.
With `O=C(O)COc1ccc2c(=O)c(Oc3ccc(Cl)cc3)coc2c1` the Potency was 12.6 µM (active).
For `CNC(=O)[C@@H](Cc1ccccc1)N1CCC[C@H]1C(=O)N1CCC1`, the Potency was 22.4 µM (active).
For `CC1(c2ccccc2)N(Cc2ccc(O)cc2)C(=O)OC12CCN(Cc1ccc(C#N)cc1)CC2` (centres undefined), the Potency was “inactive”.
In the case of `CC(C)Cn1cncc1CNC(=O)c1ccc2nc(-c3ccc(F)cc3)cn2c1`, the Potency was “inactive”.
For `O=C(NCCNC(=O)C1CC1)c1c[nH]c2ccccc12`, the Potency was “inactive”.
With `Cc1nn2c(c1-c1ccccc1-c1ccccc1)N(C(=O)CN1CCOCC1)CCC2` the Potency was “inactive”.
`Cc1ccccc1OCCN(C)Cc1cc(=O)oc2cc(O)ccc12` was tested, and the Potency was “inactive”.
With `Cc1nc2sc(C(=O)OCC(=O)Nc3cccc(C(F)(F)F)c3)c(C)c2c(=O)[nH]1` the Potency was “inactive”.
`COc1ccc2cc(C(=O)C3CCCN(C(=O)c4sc(C)nc4C)C3)ccc2c1` (centres undefined) was tested, and the Potency was “inactive”.
In the case of `COc1ccc2cc(C(=O)N3CCN(S(=O)(=O)c4ccccc4C(F)(F)F)CC3)c(C)nc2c1`, the Potency was “inactive”.
With `CCNc1ncc(CN2CCN(c3cccc(C(F)(F)F)c3)CC2)cn1` the Potency was “inactive”.
With `O=C(Cc1ccc(F)cc1)N1CCC2(CC1)NC(=O)N(c1ccccc1)N2` the Potency was 5.01 µM (active).
`CC(C)c1cccc(NC(=O)Cc2n[nH]c(=O)c3ccccc23)c1` was tested, and the Potency was “inactive”.
In the case of `Cc1ccc2cc(C)c(Nc3cccc(C)c3C)nc2c1`, the Potency was “inactive”.
For `CCN(CC)S(=O)(=O)c1ccc(NC(=O)CC2c3ccccc3C=CN2C(C)=O)cc1` (centres undefined), the Potency was “inactive”.
With `Cc1ccc(S(=O)(=O)N2CCN(C(=O)c3cccs3)CC2)cc1` the Potency was “inactive”.
For `COc1cccc(CN2C[C@@H](F)[C@@H](OCc3nc4ccccc4n3C)C2)n1`, the Potency was “inactive”.
In the case of `CCCc1cc(=O)[nH]c(SCc2ccc(C#N)cc2)n1`, the Potency was “inactive”.
For `Cc1ccc(S(=O)(=O)N2CCN(CC(=O)NC(C)c3cccs3)CC2)cc1` (centres undefined), the Potency was 0.708 µM (active).
In the case of `CC(C)NC(=O)NC(=O)Cn1cnc2c1c(=O)n(C)c(=O)n2C`, the Potency was “inactive”.
For `OC(CNCCc1ccc(Cl)cc1Cl)COc1ccccc1` (centres undefined), the Potency was 12.6 µM (active).
In the case of `O=C(CCC1CCCCC1)NC(N1CCCCC1)(C(F)(F)F)C(F)(F)F`, the Potency was “inactive”.
In the case of `COc1ccc(COc2ccc(C(=O)O)cc2OC)cc1Br`, the Potency was “inactive”.
`N#Cc1ncn(CCC(=O)Nc2ccc(F)c(F)c2)n1` was tested, and the Potency was “inactive”.
`CCc1ccc(-c2ccccc2)nc1-c1ccccc1` was tested, and the Potency was “inactive”.
`CCc1ccc(CN(C)C(=O)Cn2cnc3c2c(=O)n(C)c(=O)n3C)cc1` was tested, and the Potency was “inactive”.
`Cc1ccc(C(=O)N2CCC(c3n[nH]c(=O)n3-c3ccccc3)CC2)cc1F` was tested, and the Potency was 28.2 µM (active).
For `O=S(=O)(c1cc(Cl)ccc1Cl)N1CCN(Cc2ccco2)CC1`, the Potency was “inactive”.
In the case of `CC1=C[C@@H](CNC2CCN(C)CC2)[C@H](C(C)C)C[C@H]1Cc1nc2ccccc2[nH]1`, the Potency was “inactive”.
In the case of `Cc1ccc(-c2csc(N(Cc3ccco3)C(=O)c3cccs3)n2)cc1`, the Potency was “inactive”.
In the case of `Cc1ccc(CSc2nsc(C)c2C#N)cc1`, the Potency was “inactive”.
With `CC(C)NC(=O)N1Cc2[nH]cnc2C[C@H]1c1nc(-c2ccc(Cl)cc2)no1` the Potency was 14.1 µM (active).
With `CCCn1c(SCC(=O)N2CCc3ccccc32)nnc1-c1ccncc1` the Potency was “inactive”.
`C[C@]12CCC3=C4CCC(=O)C=C4CC[C@@H]3[C@H]1CC[C@@]2(O)CC#N` was tested, and the Potency was 19.3 µM (active).
`CC(C)(C)OC(=O)C(C#N)c1cnccn1` (centres undefined) was tested, and the Potency was “inactive”.
In the case of `Nc1nc2c(s1)C(c1ccccc1)CC(=O)N2` (centres undefined), the Potency was 22.4 µM (active).
For `Cc1ccc(NC(=O)c2cccc(CS(C)=O)c2)c(C)c1` (centres undefined), the Potency was “inactive”.
For `NC(=O)c1ccc(S(=O)(=O)N2CCN(C(=O)c3cc4c(s3)CCC4)CC2)cc1`, the Potency was “inactive”.
